The text below walks through data of PubChem BioAssay (EPA / NIEHS).

Structures are written as SMILES. Activity calls are given as the source filed them. The calls were made as follows: active = hit-call score of the fitted dose curve at least 0.9, where 1 is the maximum; inactive = score below 0.9.

The experiment in a line: CCTE_Shafer_MEA_dev_mutual_information_norm: CCTE's Neural Network Formation Assay for Mutual Information Normalization, Shafer Lab (AID 2284091).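 As to AC50: potency is for a decrease in mutual information relative to DMSO.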 As to the method:
CCTE_Shafer_MEA_dev assay is conducted using Axion Biosystems 48 well microelectrode array (MEA) plates and Maestro recording system. Each well of the MEA plate contains a grid of 16 microelectrodes embedded in the culture surface. Electrically active cells, such as neurons, can be cultured over the electrodes, and electrical activity in these cells can be recorded extracellularly. The spontaneous firing of neurons is captured from each electrode on a microsecond timescale providing both temporally and spatially precise data. […] The CCTE_Shafer_MEA_dev assay uses primary cultures of rat cortical neurons. Recordings are made on days post-plating 5, 7, 9 and 12. As these cultures mature over time, neural networks develop functional activity and form cohesive networks in which electrical activity can be highly coordinated. CCTE_Shafer_MEA_dev_mutual_information_norm is 1 of 19 assay components of the CCTE_Shafer_MEA_dev assay. It is a measure of shared information between electrodes during a recording in a microelectrode array (MEA) using Axion Biosystems Maestro 768 channel amplifier with the AxIS adaptive spike detector. To collapse across multiple recordings made on days post-plating 5, 7, 9 and 12, the trapezoidal area-under-the-curve of the component is calculated.Data from the assay component CCTE_Shafer_MEA_dev_mutual_information_norm was analyzed into 1 assay endpoint. This assay endpoint, CCTE_Shafer_MEA_dev_mutual_information_norm, was analyzed in the negative analysis fitting direction relative to DMSO as the negative control and baseline of activity. Using a type of functional reporter, gain or loss-of-signal activity can be used to understand electrical activity.
On the day prior to culture, each well was coated thoroughly with 150 uL of 0.05% polyethyleneimine (PEI, Sigma Cat P3143) in 50 mM HEPES (Sigma Cat H7523) at a pH of 8. The plate was incubated at 37C for one hour. PEI was rinsed out with 500 uL of sterile water three times. Plates were stored at 4C until the day of culture. This culture was plated at a seeding density of 1.5 x 10^5 cells/well on a 48-well MEA plate, prepared as described above. Cells were administered via a 25 uL media/laminin ([…]; Sigma Cat L2020-1MG) drop directly onto the microelectrode array, as adding the cells with the laminin results in better attachment than pre-coating with laminin. After 2 hours, an additional 475 uL of cortical media was added and the cells returned to the incubator. Exposure starts at day 0 of plating and is continued over twelve days of network development until the experiment is terminated. Cells are fed with fresh medium on DIV 5 and 9, following the recordings on those days. The entire volume of media in the well is exchanged and any vehicle or compound treatment is renewed. Complete details are found in OP-NHEERL/ISTD/SBB/TJS/2015-03-r0 (available on request, email shafer.tim@epa.gov). Measurement of the electrical activity is non-invasive, and recordings can be made from the same plate over multiple different days of the culture. In cortical neurons, this allows for the measurement of extracellular action potentials over the period during which networks form in the MEA plate.
With `CC(C)c1nn(C(=O)NC(C)(C)C)c(=O)n1N`, the result was inactive.
Consider `[O]=[V]([OH])([OH])[OH]`, for which the AC50 is 4.55 µM (active).
Consider `c1cc2c3c(c1)ccc1cccc(c13)C2`, for which the compound was classed as inactive.
Same read-out and setting: next, `CC(C)O`: “inactive”.
Still for that read-out and setting: next, `O=C1CC2(CCCC2)CC(=O)N1CCCCN1CCN(c2ncccn2)CC1`: “inactive”; `c1ccc2c(c1)ccc1c3ccccc3ccc21`: “inactive”; `CCCCCC(C)(CC)C(=O)NC` (configuration not stated): “inactive”.
For `CC(CNC(=S)[S-])NC(=S)[S-].[Zn+2]` (configuration not stated), the AC50 is 4.05 µM (active).
For `CC(=O)N[C@@H](CC(=O)O)C(=O)O`, the result was inactive.
For `C[C@@H]1CCO[C@H]2Cn3cc(C(=O)NCc4ccc(F)cc4F)c(=O)c(O)c3C(=O)N12`, the AC50 is 1.55 µM (active).
In the case of `Brc1cc(Br)c(Oc2cc(Br)c(Br)cc2Br)cc1Br`, the compound was called inactive.
For `BrC1CC(Br)CC(Br)CC(Br)CC(Br)CC(Br)C1` (configuration not stated), the AC50 is 2.73 µM (active).
Turning to `CCc1ccccc1`, the compound was called inactive.
Still for that read-out and setting: next, `F`: “inactive”; `Cc1[nH]n(C)c(=O)c1C(=O)c1ccc(C(F)(F)F)cc1S(C)(=O)=O`: “inactive”.
Same read-out and setting: the entry for `C[C@@H]1CC[C@@H](C(C)(C)O)[C@H](O)C1` is “inactive”; for `CCCCCC=C(C)C(CC)CCO` (configuration not stated) it is “inactive”.

Broadly, the AC50 is the concentration giving half of the maximal activity seen.
